The values that follow come from PubChem BioAssay (Tox21).

Each structure is given as a SMILES string. “And” between values parts separate entries of the source, which are not always exact repeats. Identical values can stand only once. Unmarked numbers belong to inactive results. Inconclusive results are not listed. The source made the active and inactive calls. Unless noted, calls follow the shape of the dose curve; as a rule, active = well fitted curve in the direction sought with a large enough effect in the repeat runs; inconclusive = weak or mixed curves; inactive = no such curve, though single readings can be large; an effect the other way counts as inactive or inconclusive.

A short description of assay [1]: qHTS assay to identify small molecule antagonists of the estrogen related receptor (ERR) signaling pathway from Tox21 library - cell viability counter screen (AID 1224834). Also: nearly all actives have a fitted effect of over 30% in size. Also: potency is read from the fitted curve at half-maximal effect. A digest of the protocol:
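Cytotoxicity of test substances is gauged in the same ERR cells used for the antagonist screen, after 17.5 h of compound treatment at 37 C, by CellTiter-Fluor fluorescence measured after 30 min.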

Assay [2] addresses Luciferin 4-monooxygenase (Photinus pyralis) (UniProt P08659). The assay is described as follows: qHTS assay to identify small molecule inhibitors of firefly luciferase (AID 1224835). Also: nearly all actives have a fitted effect of over 25% in size. In a few lines:
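Inhibition of purified Photinus luciferase is measured by luminescence. Substrate levels (D-luciferin, ATP) sit at their KM values. Each compound is tested in a concentration series.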

A short description of assay [3]: qHTS assay to identify small molecule agonists of the constitutive androstane receptor (CAR) signaling pathway - cell viability counter screen (AID 1224836). Also: nearly all actives have a fitted effect of over 45% in size. A digest of the protocol: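 Using CellTiter-Fluor, viability of HepG2 cells harbouring hCAR and CYP2B6-2.2kb was measured following 23 h incubation with a 15-concentration compound series plus PK11195 (0.75 uM final).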
On the technique in general: In qHTS, concentration-response curves come from the screen itself.

The nature of assay [4]: qHTS assay to identify small molecule antagonists of the constitutive androstane receptor (CAR) signaling pathway - cell viability counter screen (AID 1224837). Also: nearly all actives have a fitted effect of over 45% in size. A digest of the protocol:
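Multiplexed cytotoxicity read-out for the CAR antagonist screen: double-stable HepG2-CYP2B6-hCAR cells co-treated with 50 nM CITCO (final) and compound over 15 concentrations, incubated 23 hr, then assessed by CellTiter-Fluor fluorescence.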

The target of assay [5] is Nuclear receptor subfamily 1 group I member 3 (Homo sapiens) (UniProt Q14994). As to the kind of experiment: qHTS assay to identify small molecule antagonists of the constitutive androstane receptor (CAR) signaling pathway (AID 1224838). Also: nearly all actives have a fitted effect of over 40% in size. A digest of the protocol:
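Compounds were titrated across 15 concentrations onto HepG2 cells double-stably expressing hCAR and a CYP2B6-2.2kb reporter, together with 50 nM CITCO (final). After 24 h at 37 C, luciferase activity was measured by luminescence.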

Assay [6] has the same target. As to the kind of experiment: qHTS assay to identify small molecule agonists of the constitutive androstane receptor (CAR) signaling pathway (AID 1224839).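 Also: HepG2 cells stably carrying human CAR and a CYP2B6 luciferase reporter; nearly all actives have a fitted effect of over 15% in size.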 In a few lines: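 Double-stable HepG2 cells (hCAR, CYP2B6-2.2kb) seeded 4 h before compound addition. Exposure 24 h with 0.75 uM PK11195 final. Luciferase detected by ONE-Glo.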
Assay [7] can be described thus: qHTS assay to identify small molecule antagonists of the estrogen related receptor signaling pathway with the pleiotropic PPARgamma coactivator (PGC) from Tox21 10K library - cell viability counter screen (AID 1224840; active = well fitted cell-killing curve with a large enough effect in the repeat runs, not every such curve was filed as active; also: nearly all actives have a fitted effect of over 40% in size). In a few lines:
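Step one, plate 2,000 PGC/ERR cells per well; step two, incubate 6 h at 37 C/5% CO2; step three, pin-transfer compounds; step four, incubate 17.5 h; step five, add CellTiter-Fluor and read fluorescence after 30 min.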

A short description of assay [8]: qHTS assay to identify small molecule antagonists of the estrogen related receptor signaling pathway with the pleiotropic PPARgamma coactivator (PGC) from Tox21 10K library (AID 1224841; call rule not given here; also: actives are mostly falling curves and most rising ones were filed inactive; nearly all actives have a fitted effect of over 50% in size; also: potency is read from the fitted curve at half-maximal effect). A digest of the protocol: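 Antagonism in this quantitative HTS is taken from loss of luciferase signal in PGC/ERR cells. Cells (2,000/well) are treated with compounds in DMSO after a 6 h settling period and read by One-Glo luminescence after 18 h.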

A short description of assay [9]: qHTS assay to identify small molecule agonists of the estrogen related receptor signaling pathway with the pleiotropic PPARgamma coactivator (PGC) from Tox21 10K library (AID 1224842). Also: nearly all actives have a fitted effect of over 15% in size. A digest of the protocol:
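Luminescence from One-Glo (30 min, room temperature) measured after PGC/ERR cells had 18 h at 37 C with pinned compound (23 nL in DMSO). Cells had been seeded at 2,000 per well and pre-incubated 6 h.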

The target of assay [10] is Thyrotropin receptor (Homo sapiens) (UniProt P16473). As to the kind of experiment: qHTS assay to identify small molecule agonists of the thyroid stimulating hormone receptor (TSHR) signaling pathway (AID 1224843; calls by dose curve; also: nearly all actives have a fitted effect of over 45% in size). In a few lines: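 Screening of the Tox21 10K collection used HEK293 cells engineered with TSHR at 800 cells per well. After a 30-min room-temperature compound exposure, HTRF cAMP reagents were added and fluorescence recorded 1 h later.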

Assay [11] in a line: qHTS assay to identify small molecule agonists of the hypoxia (HIF-1) signaling pathway - cell viability counter screen (AID 1224844; calls by dose curve; also: nearly all actives have a fitted effect of over 50% in size; also: potency is read from the fitted curve at half-maximal effect). A digest of the protocol: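 Tox21 10K compounds were added to HRE-bla ME-180 cells (0.5% dialyzed FBS) and incubated 17 hrs at 37C; ATP-based CellTiter-Glo luminescence then reported cell viability in the same wells.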
Assay [12] is described as follows: qHTS assay to identify small molecule agonists of H2AX (AID 1224845; active = well fitted activation curve with a large enough effect in the signal ratio in the repeat runs, not every such curve was filed as active; the % refers to the signal ratio). A digest of the protocol: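 Phospho-H2AX Ser139 measured by HTRF (ex 320 nm; em 665 and 620 nm) after 24 hr antibody incubation. Compounds, 15 concentrations, 0.76% DMSO, were applied to CHO-K1 cells for 3hr at 37C before lysis.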
A short description of assay [13]: qHTS assay to identify small molecule agonists of the hypoxia (HIF-1) signaling pathway (AID 1224846; active = well fitted activation curve with a large enough effect in the signal ratio in the repeat runs, not every such curve was filed as active; the % refers to the signal ratio). A digest of the protocol:
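Steps: seed ME-180 HRE-bla cells (2,000/well, 0.5% dialyzed FBS); incubate 5 hrs at 37C; pin-transfer compounds or DMSO; incubate 17 hrs; add LiveBLAzer B/G substrate CCF4-AM; measure reporter activation by FRET.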

Assay [14] is described as follows: qHTS assay to identify small molecule agonists of H2AX - cell viability counter screen (AID 1224847; calls by dose curve; also: top concentration of the series differs between compounds; nearly all actives have a fitted effect of over 30% in size). In a few lines:
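Quantitative HTS viability measurement: CHO-K1 wild-type cells in serum (10% FBS) medium, short 3 hr drug exposure at 37C with 0.76% DMSO, CellTiter-Glo luminescent detection.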

The nature of assay [15]: qHTS assay to identify small molecule antagonists of the estrogen related receptor (ERR) signaling pathway from Tox21 library (AID 1224848). Also: nearly all actives have a fitted effect of over 50% in size. Also: potency is read from the fitted curve at half-maximal effect. A digest of the protocol:
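Antagonist-mode screen of the Tox21 10K library in an NTP-provided ERR reporter cell line; 18 h compound exposure at 37 C, luminescence measured with ONE-Glo.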

A short description of assay [16]: qHTS assay to identify small molecule agonists of the estrogen related receptor (ERR) signaling pathway from Tox21 library (AID 1224849; calls by dose curve; also: nearly all actives have a fitted effect of over 15% in size). Particulars: ERR reporter cell line, ONE-Glo luciferase, 18 h; at 92.4 µM (top of the series) unless noted. In a few lines: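 Agonist signal is luciferase luminescence from an ERR reporter cell line treated 18 h at 37 C with DMSO-dissolved compounds, read 30 min after ONE-Glo addition at room temperature.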

Assay [17] can be described thus: qHTS RealTime-Glo MT Cell Viability Assay in HepG2 cells - 24 hour (AID 1224867). Also: nearly all actives have a fitted effect of over 50% in size. A digest of the protocol:
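HepG2 cells (600/well) were dispensed with RealTime-Glo reagents, incubated 5 h at 37 °C, then treated with compounds in DMSO for up to 40 h. Nonlytic NanoLuc luminescence reflecting viable cells was read at each stated time point.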

The nature of assay [18]: qHTS RealTime-Glo MT Cell Viability Assay in HEK293 cells - 32 hour (AID 1224868). In a few lines: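 HEK293 cells seeded with NanoLuc/prosubstrate reagent, rested 5 h at 37 C, then dosed and kept at 37 C up to 40 h. Nonlytic real-time luminescence from viable cells read at 0, 8, 16, 24, 32 and 40 h.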
The nature of assay [19]: A CellTox Green Cytotoxicity Assay to monitor cytotoxicity in HEK293 cells - 0 hour (AID 1224869). Also: nearly all actives have a fitted effect of over 50% in size. Also: potency is read from the fitted curve at half-maximal effect. In a few lines:
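Cytotoxicity was tracked continuously in HEK293 cells by a DNA-binding dye excluded from viable cells. Compounds were transferred in DMSO 5 h after seeding; fluorescence was recorded at intervals up to 40 h.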

Assay [20] is described as follows: qHTS assay to identify small molecule agonists of the estrogen related receptor signaling pathway with the pleiotropic PPARgamma coactivator (PGC) (AID 1224823). A digest of the protocol: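 PGC/ERR reporter cells seeded 6 h, then exposed to compounds (23 nL in DMSO) for 18 h at 37 C. One-Glo luciferase luminescence read after 30 min at room temperature.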
% is scaled to controls: 0 for no effect and ±100 for the full control effect.

Chain of Nuclear receptor subfamily 1 group I member 3 (Homo sapiens) (Q14994 whole entry, looked up): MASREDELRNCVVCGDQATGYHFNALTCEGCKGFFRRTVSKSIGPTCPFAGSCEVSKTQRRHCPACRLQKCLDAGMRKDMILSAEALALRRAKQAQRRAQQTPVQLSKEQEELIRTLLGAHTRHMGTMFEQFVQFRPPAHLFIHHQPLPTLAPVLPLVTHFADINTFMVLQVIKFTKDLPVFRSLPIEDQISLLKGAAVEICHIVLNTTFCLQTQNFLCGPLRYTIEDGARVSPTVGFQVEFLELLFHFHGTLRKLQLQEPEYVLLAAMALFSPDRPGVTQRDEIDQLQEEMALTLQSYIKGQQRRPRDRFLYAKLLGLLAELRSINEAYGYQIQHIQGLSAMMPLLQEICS
Chain of Luciferin 4-monooxygenase (Photinus pyralis) (P08659 whole entry, looked up): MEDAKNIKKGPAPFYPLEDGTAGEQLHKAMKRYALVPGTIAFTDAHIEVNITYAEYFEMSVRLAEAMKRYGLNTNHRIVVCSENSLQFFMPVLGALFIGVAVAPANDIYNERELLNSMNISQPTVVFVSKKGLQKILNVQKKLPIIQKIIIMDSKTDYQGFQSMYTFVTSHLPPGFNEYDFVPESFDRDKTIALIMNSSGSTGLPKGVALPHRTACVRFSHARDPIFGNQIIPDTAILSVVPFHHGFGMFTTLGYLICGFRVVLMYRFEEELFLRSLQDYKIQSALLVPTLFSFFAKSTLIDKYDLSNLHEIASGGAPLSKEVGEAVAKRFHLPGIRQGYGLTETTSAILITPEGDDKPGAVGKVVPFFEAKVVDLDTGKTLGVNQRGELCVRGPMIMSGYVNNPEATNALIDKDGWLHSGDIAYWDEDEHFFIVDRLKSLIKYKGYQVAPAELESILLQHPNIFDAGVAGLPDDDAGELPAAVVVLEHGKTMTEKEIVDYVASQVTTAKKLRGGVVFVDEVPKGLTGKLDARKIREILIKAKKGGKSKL
Chain of Thyrotropin receptor (Homo sapiens) (P16473 whole entry, looked up): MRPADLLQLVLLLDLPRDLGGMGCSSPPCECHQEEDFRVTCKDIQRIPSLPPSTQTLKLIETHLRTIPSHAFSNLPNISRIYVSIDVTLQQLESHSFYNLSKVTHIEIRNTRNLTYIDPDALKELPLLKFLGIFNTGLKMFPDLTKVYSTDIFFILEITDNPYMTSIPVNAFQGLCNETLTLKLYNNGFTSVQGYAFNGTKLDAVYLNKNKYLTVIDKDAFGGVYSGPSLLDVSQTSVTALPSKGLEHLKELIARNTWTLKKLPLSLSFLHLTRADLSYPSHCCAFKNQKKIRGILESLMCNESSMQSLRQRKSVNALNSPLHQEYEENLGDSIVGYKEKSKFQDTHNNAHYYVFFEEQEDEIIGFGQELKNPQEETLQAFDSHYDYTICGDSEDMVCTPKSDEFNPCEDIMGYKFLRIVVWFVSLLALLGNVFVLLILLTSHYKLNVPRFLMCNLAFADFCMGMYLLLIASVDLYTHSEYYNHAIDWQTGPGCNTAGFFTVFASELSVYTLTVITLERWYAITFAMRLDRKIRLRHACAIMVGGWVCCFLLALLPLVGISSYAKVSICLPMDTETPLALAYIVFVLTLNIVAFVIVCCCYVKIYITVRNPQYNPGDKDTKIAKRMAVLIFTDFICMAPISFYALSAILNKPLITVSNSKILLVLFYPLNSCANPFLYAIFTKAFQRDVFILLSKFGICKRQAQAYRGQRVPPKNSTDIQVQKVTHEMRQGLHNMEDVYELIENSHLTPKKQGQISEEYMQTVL

As for `N#Cc1ccc(Cl)cc1`, the Potency entry in assay [1], in [2], in [3], in [4], in assay [5] and in [6] was “inactive” throughout. The Potency entry in [7], in assay [8], in assay [9], in assay [10], in assay [11] and in [12] was “inactive” in each case. The Potency result in assay [14], in assay [15], in assay [17] and in [18] was “inactive” in each case. Further, the call in [13] was inactive. For the same compound, in assay [16], the activity change, positive = activation was 0.802%.

For the compound `[CH3][Sn]([CH3])([Cl])[Cl]`, the Potency was 62.1 µM (active) in [1]; 69.7 µM (active) and 43.3 µM (active) in assay [8]; 69.7 µM (active) and 61.1 µM (active) in assay [15]. For the same compound, the Potency result in assay [2], in [3], in assay [4], in assay [5], in assay [6] and in assay [7] was “inactive” each time. In addition, the Potency result in assay [9], in [12], in assay [17] and in [19] was “inactive” throughout. For the same compound, the activity change, positive = activation in assay [16] is -70.4% and -43.3%.

With `O=C(O)C(F)(F)C(F)(F)C(F)(F)C(F)(F)C(F)(F)C(F)(F)C(F)(F)C(F)(F)C(F)(F)F`, the Potency entry in [1], in [2], in assay [3], in assay [4], in assay [5] and in assay [6] was “inactive” each time. Moreover, the Potency result in assay [7], in assay [8], in assay [9], in assay [10], in assay [12] and in assay [14] was “inactive” in each case. Further, the Potency result in [15], in assay [17], in assay [18] and in assay [19] was “inactive” throughout. In addition, in [11], the Potency was 13.8 µM (active). Also, in assay [16], the activity change, positive = activation was 3.44%.

Take `NCC(CC(=O)O)c1ccc(Cl)cc1` (stereo not given): the outcome in assay [20] was inactive. In addition, the viability change, negative = cytotoxic is 4.17% [at 0.349 µM] in assay [1], 7.94% [at 0.349 µM] in assay [3] and 7.5% [at 0.349 µM] in [7]. Besides, the activity change, negative = inhibition in [2] was 0.511% [at 0.435 µM]. Besides, the activity change, negative = cytotoxicity was 8.53% [at 0.349 µM] in assay [4], -2.38% [at 0.29 µM] in assay [11], -1.04% [at 0.582 µM] in assay [14] and -0.0323% [at 0.29 µM] in [17]. Besides, the results for the activity, negative = inhibition in assay [8] and in assay [15] were -1% [at 0.349 µM] and 4.98% [at 0.349 µM], respectively. The activation was -1% [at 0.349 µM] in assay [9] and 16.4% [at 0.349 µM] in [10]. In addition, the activation (H2AX phosphorylation) in [12] was 0.429% [at 0.582 µM]. Further, in [16], the activity change, positive = activation was 2.78% [at 0.349 µM]. Moreover, the activity change, negative = cytotoxic in assay [18] was 7.97% [at 0.29 µM]. Further, in assay [19], the cytotoxicity is -11.1% [at 0.29 µM].

Consider `COc1nn(C(=O)NS(=O)(=O)c2ccccc2OC(F)(F)F)c(=O)n1C`, for which the Potency result in assay [1], in assay [2], in assay [3], in assay [4], in assay [5] and in [6] was “inactive” in each case. Moreover, the Potency entry in [7], in assay [8], in [9], in assay [10], in [11] and in assay [12] was “inactive” throughout. The Potency result in assay [14], in assay [15], in assay [17] and in assay [18] was “inactive” throughout. Also, in assay [13], the outcome was inactive. Besides, in assay [16], the activity change, positive = activation was 1.4%. For the same compound, in [19], the Potency was 31.7 µM (active).

As for `CC(C)(Cl)[N+](=O)[O-]`, the Potency entry in assay [1], in assay [2], in [3], in [4], in [5] and in [6] was “inactive” in each case. The Potency entry in assay [7], in [9], in assay [10], in assay [11], in assay [12] and in assay [14] was “inactive” each time. Also, the Potency entry in assay [17] and in assay [18] was “inactive” each time. Also, in [13], the call was inactive. The activity change, positive = activation in assay [16] was -29.2%.

With `COc1cc(CC(C)N)cc2c1OCO2` (stereo not given), the Potency entry in assay [1], in assay [2], in assay [3], in [4], in assay [5] and in assay [6] was “inactive” each time. Moreover, the Potency entry in assay [7], in [8], in [9], in assay [10], in assay [11] and in assay [12] was “inactive” in each case. The Potency entry in assay [14], in assay [15], in assay [17] and in assay [18] was “inactive” throughout. The call in assay [13] was inactive. Moreover, the activity change, positive = activation in assay [16] was -3.18%.
